# Laboratory results: PubChem BioAssay (Tox21)
# The source made the active and inactive calls. Where a call stands in place of a potency, no number is given. Calls come from the whole dose curve.
# Molecular target: Acetylcholinesterase (Homo sapiens) (UniProt P22303)
# Experiment: Acetylcholinesterase (AChE) small molecule antagonists: enzyme-based qHTS assay with human liver microsomes (AID 1347399); note: nearly all actives have a fitted effect of over 60% in size
# Details: Potency: qHTS inhibition; outcome: qHTS inhibition; series mostly up to 115 µM
# Summary of the method: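 Recombinant human AChE (50 mU/mL in the enzyme mix) and human liver microsomes (0.25 mg/mL final) were preincubated with compound and NADPH (0.25 mg/mL final) for 30 min at 37 C. Acetylthiocholine/DTNB was then added; thiocholine was read colorimetrically after 10 min at room temperature.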
# Chain of Acetylcholinesterase (Homo sapiens) (P22303 whole entry, looked up): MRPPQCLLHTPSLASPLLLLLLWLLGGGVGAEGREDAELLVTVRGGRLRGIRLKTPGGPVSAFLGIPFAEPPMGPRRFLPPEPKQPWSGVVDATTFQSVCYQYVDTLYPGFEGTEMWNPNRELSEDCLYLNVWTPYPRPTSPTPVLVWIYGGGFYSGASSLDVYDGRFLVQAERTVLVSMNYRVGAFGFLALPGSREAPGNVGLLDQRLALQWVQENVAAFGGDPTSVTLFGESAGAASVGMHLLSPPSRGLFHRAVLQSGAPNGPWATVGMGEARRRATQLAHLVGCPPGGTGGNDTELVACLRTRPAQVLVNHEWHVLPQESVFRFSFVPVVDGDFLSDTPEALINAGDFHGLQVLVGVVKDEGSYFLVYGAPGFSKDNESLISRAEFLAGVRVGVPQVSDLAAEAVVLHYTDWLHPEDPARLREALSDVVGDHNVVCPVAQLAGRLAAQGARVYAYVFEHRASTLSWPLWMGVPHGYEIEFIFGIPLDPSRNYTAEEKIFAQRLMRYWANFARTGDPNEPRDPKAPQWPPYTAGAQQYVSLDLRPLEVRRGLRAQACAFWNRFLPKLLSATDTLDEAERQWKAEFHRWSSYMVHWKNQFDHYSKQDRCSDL
Compound,Potency,"activity change, negative = inhibition",outcome
N[C@@H](CCC(=O)O)C(=O)O,inactive,–,–
CCCCSCCCC,inactive,–,–
CCCCCCCCCCCCCCCCCC(=O)OCC(CC)CCCC (stereo unspecified),inactive,–,–
CCOCCn1c(N2CCCN(C)CC2)nc2ccccc21,inactive,–,–
CC1=C(/C=C/C(C)=C/C=C/C(C)=C/C(=O)O)C(C)(C)CCC1,inactive,–,–
Cc1ccc(N=Nc2c(O)ccc3ccccc23)c(C)c1,inactive,–,–
C=CC(=O)OCCOC1C2CCC1C1CC=CC12 (stereo unspecified),–,0.164% [at 23.6 µM] (inactive),–
CCC(C)C=O (stereo unspecified),inactive,–,–
COc1ccc(OC)c(NC(=O)CC(C)=O)c1,inactive,–,–
Nc1ccc(C(=O)N2CC3CC(CN(Cc4ccccc4)C3)C2)cc1,inactive,–,–
CCCCN1CCCC[C@H]1C(=O)Nc1c(C)cccc1C,inactive,–,–
O=C(O)Cc1ccccc1Nc1c(Cl)cccc1Cl,inactive,–,–
C=CCOC(=O)CCCCCCCC,inactive,–,–
C1CCCNCCC1,inactive,–,–
O=C(Cl)c1ccccc1[N+](=O)[O-],inactive,–,–
C#CCN[C@@H]1CCc2ccccc21,–,–,inactive
CCc1cnc(C(=O)O)c(C(=O)O)c1,inactive,–,–
C=C/C=C/C=C/CCCCC,–,-1.78% [at 23.6 µM] (inactive),–

Compound,Potency,"activity change, negative = inhibition",outcome
Cc1cccc2c1cc1ccc3cccc4ccc2c1c34,inactive,–,–
CCC1CCC(CCC(=O)O)C1 (stereo unspecified),inactive,–,–
CN(C)c1cc(NC(=O)CNC(C)(C)C)c(O)c2c1C[C@H]1C[C@H]3[C@H](N(C)C)C(=O)C(C(N)=O)=C(O)[C@@]3(O)C(=O)C1=C2O,inactive,–,–
CC(C)CCCCCCc1ccc(O)cc1,inactive,–,–
CN1CCC(=C2c3ccccc3CCc3cccnc32)CC1,inactive,–,–
O=[N+]([O-])c1ccc(F)cc1F,inactive,–,–
CCCCCCCCS,inactive,–,–
CC(=O)OCCC1CCCCC1,inactive,–,–
Cc1ccccc1OCC(=O)O,inactive,–,–
C[C@H]1O[C@H](O[C@H]2[C@H](O)[C@@H](O)[C@@H](O[C@H]3[C@H](O)[C@@H](O)[C@H](O)O[C@@H]3CO)O[C@@H]2CO)[C@H](O)[C@@H](O)[C@@H]1N[C@H]1C=C(CO)[C@@H](O)[C@H](O)[C@H]1O,inactive,–,–
COCCCCCCCCOCCC[Si](C)(O[Si](C)(C)C)O[Si](C)(C)C,inactive,–,–
C=C[Si](C)(C)Cl,–,-5.99% [at 10.5 µM] (inactive),–
O=C(/C=C/c1ccc([N+](=O)[O-])cc1)c1ccccc1,inactive,–,–
CC=C(Cl)Cl,inactive,–,–
CN1C(C(=O)Nc2ccccn2)=C(O)c2ccccc2S1(=O)=O,inactive,–,–
CCCCC(CC)COS(=O)(=O)O (stereo unspecified),inactive,–,–
C/C(=C(/OCCOc1ccc(Cl)cc1)c1ccc(Cl)cc1Cl)n1ccnc1,inactive,–,–
CC(C)CCCCCOC(=O)CS,inactive,–,–
